According to PubChem BioAssay AID453 (PCMD, 2006):
Among all 63,000 compounds or so, about 75 (0.1%) were called active. Rule as the data show it: active = inhibition above about 21%; inactive = the rest. The entries come from a sample that favours actives as a whole.

Each compound was assayed against Cathepsin B (Homo sapiens) (UniProt P07858) (assay: human cathepsin B inhibitors, primary screen, biochemical, fluorogenic substrate (AID 453;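 also: 0% = enzyme with no compound and 100% = no enzyme blank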)). Conditions: purified cathepsin B, fluorescence, active compounds read high,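 tested at 10 µM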.

inhibition, inactive:
Nc1scc(-c2ccncc2)c1Cl 3.27%
CC(C)C(=O)N1CCN(c2nc(-c3ccccc3)c3c(c2C#N)CC(C)(C)OC3)CC1 1.01%
CCOc1ccc2c(c1)cc(CN(C(=O)CC)C1CCCCC1)c1nnnn12 10.1%
C=CCOc1nc2c(c(=O)n(C)c(=O)n2C)n1Cc1ccc(Cl)cc1Cl 0.74%
Cc1ccc(C(=O)NCC(=O)O)cc1S(=O)(=O)N1CCCCC1 6.73%
CC(NC(=O)CN1CCN(Cc2ccc(Cl)cc2)C1=O)c1ccc2c(c1)OCCO2 (stereo unspecified) 0.3%
O=C(O)C1CCCCC1C(=O)Nc1ccc(Cl)cc1 (stereo unspecified) -2.32%
COc1ccc(CCN2C(=O)c3[nH]nc(-c4ccccc4O)c3C2c2ccc(C)cc2)cc1OC (stereo unspecified) -1.75%
CCCC(=O)N1c2ccc(-c3csc(N)n3)cc2CC1C (stereo unspecified) 1.69%
CCOc1ccc(/C(O)=C2/C(=O)C(=O)N(Cc3cccnc3)C2c2ccc(N(C)C)cc2)c(C)c1 (stereo unspecified) 1.4%
O=C(Nc1nc2ccc(S(=O)(=O)N3CCCC3)cc2s1)C1CCCO1 (stereo unspecified) -0.69%
O=C(CSc1nnnn1C1CCCC1)Nc1ccc2c(c1)OCCO2 -2.88%
Cc1nnc(SCC(=O)N(C(C)C)C(C)C)nc1C 3.33%
COC(=O)Nc1nc2ccc(Sc3ccccc3)cc2[nH]1 4.96%
O=C(O)C1CCN(S(=O)(=O)N2CCOCC2)CC1 4.13%
Cc1noc(/C=C/N(C)C)c1S(=O)(=O)N1CCCC(C(=O)NCc2ccco2)C1 (stereo unspecified) 4.93%
CC1COC2C(O1)N(S(C)(=O)=O)CCN2S(C)(=O)=O (stereo unspecified) 3.14%
CC(C)(C)Oc1ncc(Br)c(OC(C)(C)C)n1 -1.01%
N#Cc1c(N)n(CCOC(=O)c2ccc(Cl)cc2)c2nc3ccccc3nc12 0.87%
Cc1ccc(NC(=O)CSc2nnc(-c3cnccn3)n2Cc2ccco2)cc1C 3.51%
COc1ccc(/C(O)=C2/C(=O)C(=O)N(CCCN(C)C)C2c2ccccc2)cc1OC (stereo unspecified) 0.7%
CCOc1ccc2[nH]c(=O)c(CN(CCCO)C(C)=O)cc2c1 2.29%
COc1ccc(-c2nnc(SCC(=O)c3ccco3)n2-c2ccccc2)cc1 0.87%
CC(=O)Oc1cc2c(C(=O)NCCN3CCOCC3)c(C)oc2c2ccccc12 -1.15%
Cc1nc2c(-c3ccc(F)cc3)c(C)nn2c(C)c1CCC(=O)N1CCN(c2ccccn2)CC1 -0.57%
O=C(NCc1ccccn1)c1cnc2sccn2c1=O -2.74%
CCc1nc(Nc2ccc3nccnc3c2)c2oc3ccccc3c2n1 -2.31%
CCN(CC)CCCNC(=O)c1cc(-c2cccc(Cl)c2)on1 4.03%
CCCCSc1nc2c(c(=O)n1CC)SC(C)C2 (stereo unspecified) -3.44%
O=C1c2cccc3cccc(c23)N1CN1CCN(c2ccccn2)CC1 2.14%
Cc1ccccc1CSc1nnc(Cn2c(=O)sc3ccccc32)n1C 1.64%
N#Cc1ccccc1-n1c(N)c(C(=O)N2CCCC2)sc1=S 4.81%
Cc1ccccc1Nc1nnc(C)c(=O)[nH]1 -0.9%
CCC(=O)c1ccc(OCC(O)CN2C(=O)NC(C)(C)C2=O)cc1 (stereo unspecified) 2.56%
CC(C)(C)n1nnnc1C(c1cccs1)N(Cc1cccnc1)CC1CCCO1 (stereo unspecified) 3.9%
COc1cc(C2C(C(=O)c3ccc(C)o3)=C(O)C(=O)N2CCc2ccccc2)ccc1O (stereo unspecified) 4.77%
CCOC(=O)c1c(NC(=O)CSc2nnc(Cc3csc(N)n3)n2C)sc(C)c1C 1.53%
Nc1nonc1-c1nc2ccccc2n1CCC(=O)O 7.32%
Cn1c(=O)oc2cc(S(=O)(=O)N3CCC(C(=O)Nc4ccc(OC(F)(F)F)cc4)CC3)ccc21 1.08%
CCCCN=C(N)/C(C(=O)OCC)=C(\O)c1ccc(OC)cc1 -2.85%
O=C(CSc1nnc2ccccn12)c1ccccc1 8.89%
CCC(c1nnnn1C1CCCC1)N1CCN(C(=O)c2ccco2)CC1 (stereo unspecified) 4.25%
CCCc1nc2c3cnn(-c4cccc(Cl)c4)c3ncn2n1 -2.64%
O=C(Nc1ccc2c(c1)nc1n2CCCCC1)c1cc(S(=O)(=O)N2CCOCC2)ccc1Cl -1.57%
CCCCCC(=O)Nc1ccc2oc(-c3ccncc3)nc2c1 -2.27%
C/C(=C(\C#N)C(=O)NCCCN1CCOCC1)N(C)C 2.66%
Cc1ccc(NC(=O)NCC(c2cccnc2)N2CCOCC2)cc1 (stereo unspecified) -2.73%
CC(Sc1nncs1)C(=O)NCc1ccc2c(c1)OCO2 (stereo unspecified) -5.21%
O=C(CN1CCN(c2ncc(C(F)(F)F)cc2Cl)CC1)Nc1ccc2c(c1)OCO2 10.7%
C=C(C)CSc1nc(N)c2c3c(sc2n1)CCC3 -1.31%
CN(C)/C=C1\C=C(c2ccccc2)OC1=O 6.09%
O=C1N(Cc2ccc3c(c2)OCO3)c2ccccc2C1(O)c1c[nH]c2ccccc12 (stereo unspecified) -2.6%
CC(Sc1nncn1C)C(=O)Nc1ccccc1-c1ccccc1 (stereo unspecified) -1.58%
Cc1onc(-c2ccccc2)c1C(=O)N1CCOCC1 6.53%
COCCn1c(-c2ccc(OC)c(OC)c2)nc2ccccc21 4.56%
CCOC(=O)c1c(NC(=O)CSc2nnc(CN3CCOCC3)n2C)sc2c1CCCC2 -0.13%
CC1CSc2nnc(CCc3ccccc3)n21 (stereo unspecified) -1.7%
Cc1ccc(NC(=O)C2CCCN(S(=O)(=O)c3c(C)noc3C)C2)c(C)c1 (stereo unspecified) -0.58%
O=C(CN1CCOCC1)Nc1ccc(NC(=O)CN2CCOCC2)c(Cl)c1 1.81%
O=C(C1CCN(S(=O)(=O)c2cnc[nH]2)CC1)N1CCN(Cc2ccc3c(c2)OCO3)CC1 5.41%
Cc1ccc2oc(=O)c3cnn(CC(=O)N4CCN(c5ccccn5)CC4)c3c2c1 3.28%
